# Bioassay records from PubChem.
# AmpC inh detg: AmpC beta-lactamase inhibition with detergent present. Potency, µM (titrated, usually from 114 µM), for inactives: at the highest dose activity change, negative = inhibition, hits mostly inhibitors. AID 485294. hit rate 0.041% among 370,000. AmpC hydrolysis of nitrocefin, absorbance 480 nm, 0.01% Triton. P00811;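 also: 0% = no-compound wells and -100% = no-enzyme wells; nearly all actives have a fitted effect of over 25% in size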
# Target sequence (P00811 whole entry, looked up): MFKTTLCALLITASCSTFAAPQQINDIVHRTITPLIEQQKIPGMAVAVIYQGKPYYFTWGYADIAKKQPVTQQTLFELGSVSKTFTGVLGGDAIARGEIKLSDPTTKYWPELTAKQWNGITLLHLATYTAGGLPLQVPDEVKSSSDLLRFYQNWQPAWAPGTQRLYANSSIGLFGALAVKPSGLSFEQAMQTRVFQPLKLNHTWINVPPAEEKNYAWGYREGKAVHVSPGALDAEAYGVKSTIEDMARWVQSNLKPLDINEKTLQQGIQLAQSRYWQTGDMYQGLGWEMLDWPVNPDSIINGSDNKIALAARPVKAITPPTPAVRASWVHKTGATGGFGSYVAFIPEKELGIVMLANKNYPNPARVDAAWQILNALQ
#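 20 mM phosphate pH 7.0 + 0.01% (detergent screen) or 0.0001% Triton X-100; 5.3 nM AmpC reagent; cpd preinc 15 min RT; nitrocefin (800 uM stock) to start; A480 q20 s × 4 min; Activity was normalised to no-enzyme and no-compound control wells.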
# Pf growth 48h: inhibits P. falciparum growth in the first generation, 48 h; Potency, µM (highest dose often 28.7 µM), for inactives: top-dose activity change, negative = inhibition, usual class: inhibitors; P. falciparum luciferase growth in erythrocytes, 48 h; hit rate 5.9% among 310,000; AID 504832
#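 Read-out is firefly luciferase luminescence from an integrated reporter in P. falciparum, so falling signal marks reduced parasite growth. Infected erythrocytes were at 2% hematocrit and 0.1% parasitemia (final) in Albumax-supplemented RPMI 1640.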
# HCV inhibitor: HCV inhibition; Huh7.5.1 HCVcc-Cre infection, luciferase reporter, 44 h; Potency, µM (highest dose often 41.8 µM), for inactives: at the highest dose activity change, negative = inhibition, usual class: inhibitors; AID 651820; hit rate 3.4% among 340,000
#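 Seed cells (1,000/well) for 4 h; treat with compound and infect with HCVcc-Cre, moi about 0.5. Incubate 44 h, then detect luciferase activity.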
# AmpC no deterg: AmpC beta-lactamase inhibition without detergent | AmpC nitrocefin hydrolysis, absorbance 480 nm, 0.0001% Triton | Potency, µM (series often up to 57.1 µM), without a hit: at the top dose activity change, negative = inhibition, actives largely listed as inhibitors | hit rate 0.52% among 330,000;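 also: plate controls were no compound for no effect and no enzyme for full effect; nearly all actives have a fitted effect of over 20% in size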
#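 AmpC (5.3 nM in the dispensed reagent) in 20 mM phosphate pH 7.0 with 0.01% (detergent screen) or 0.0001% Triton X-100 was preincubated with compounds for 15 min at room temperature. Nitrocefin was then added from an 800 uM solution, and hydrolysis was followed at 480 nm.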
# Pf growth 96h: P. falciparum growth inhibition at 96 hours. P. falciparum luciferase reporter growth, 96 h. Potency, µM (titrated, usually from 28.7 µM), for inactives: at the top dose activity change, negative = inhibition, actives largely listed as inhibitors. hit rate 6.9% among 320,000
#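 Two-generation exposure (96 h) targets delayed-death phenotype. Reporter parasites carrying integrated firefly luciferase, in red cells at 2% hematocrit and 0.05% parasitemia final, kept at 37 C, 5% CO2; luminescence loss indicates inhibition.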
# AMA1-RON2 inh: AMA1-RON2 (P. falciparum) interaction inhibition; AlphaScreen AMA1-biotinylated RON2 peptide binding; Potency, µM (doses to about 58.2 µM), for inactives: at the top dose activity change, negative = inhibition, usual class: inhibitors; hit rate 0.2% among 360,000;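 also: 0% = vehicle wells and -100% = peptide control; nearly all actives have a fitted effect of over 45% in size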
#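 AMA1 (3D7) with his tag at 25 nM final met compounds first, then biotinylated RON2 peptide at 25 nM; detection used donor plus acceptor beads, 10 µg/mL apiece, read by AlphaScreen after 30 min at room temperature.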
# An asterisk follows results filed as active; u = inconclusive; x = no result given; [ ] = remark or other dose. Compounds with a hit are over-represented: about 11% of the library has one in this group of screens. Calls follow the shape of the dose curve; as a rule, active = well fitted curve in the direction sought with a large enough effect; inconclusive = small, poorly fitted or top-dose-only effect, or another doubt; inactive = no such curve, though single readings can be large; an effect the other way counts as inactive or inconclusive. Unless noted, % is scaled to controls: 0 for no effect and ±100 for the full control effect; potency is read from the fitted curve at half-maximal effect.
SMILES,AmpC inh detg,Pf growth 48h,HCV inhibitor,AmpC no deterg,Pf growth 96h,AMA1-RON2 inh
Cc1cc(=O)n(CC(=O)NCCC(C)C)c2c1c(C)nn2C,-1%,x,x,x,x,x
COc1cc2[nH]c(C(=O)N3CCC(Cc4ccccc4)CC3)cc2c(OC)c1OC,-11%,3.3µM*,u,101%,3.7µM*,-12%
Cc1cccc(N2CCN(C(=O)c3cn(C)c4ccc(S(=O)(=O)N(C)C)cc4c3=O)CC2C)c1 (stereo not drawn),1%,x,x,x,x,x
COc1ccc2c(c1)C(=O)/C(=C/C=C/c1ccccc1)CC2,u,u,0%,-56%,2.3µM*,-27%
CC(C)c1nn2c(=O)cc(COC(=O)c3ccccc3NC(=O)c3cccc(Cl)c3)nc2s1,9%,x,x,x,x,x
COc1ccc(Nc2nc(N)c([N+](=O)[O-])c(N3CCN(C)CC3)n2)cc1,0%,u,9%,-6%,u,-10%
COc1ccccc1Nc1nc(-c2ccc(F)cc2)c2c(n1)-c1ccccc1OC2,8%,x,x,x,x,x
CCN(CC)S(=O)(=O)c1cc(-c2nnc(Nc3ccc(OC)c(C(N)=O)c3)c3ccccc23)ccc1C,8%,x,x,x,x,x
Cc1nc(SCc2ccccc2F)c2oc3ccccc3c2n1,-5%,u,15%,-6%,8.3µM*,-24%
COc1ccc(CNC(=O)Cn2c(=O)n3nc(-c4ccc(OC)cc4)nc3c3ccccc32)cc1,5%,x,x,x,x,x
COc1cccc(NC(=O)C(NC2CCCC2)c2ccccc2)c1 (stereo not drawn),-6%,u,-26%,-25%,u,-19%
Cc1ccccc1CN1C(=O)c2ccccc2Sc2ccc(C(=O)OCc3ccco3)cc21,9%,x,x,x,x,x
CSc1cccc(Nc2cc(C(=O)NCCCN(C)c3ccccc3)c3ccccc3n2)c1,7%,x,x,x,x,x
O=C(O)CCCn1ccc2cc(S(=O)(=O)N3CCCC3)ccc21,3%,3%,12%,-26%,13µM*,-4%
Cc1ccc(Nc2nnc(SCC(=O)NC3CCS(=O)(=O)C3)s2)c(C)c1 (stereo not drawn),-12%,u,5%,-14%[11.4 µM],2.6µM*,-20%
O=C(Nc1nccs1)c1cn(-c2ccccc2)nc1-c1ccncc1,3%,u,-27%,-17%[2.29 µM],u,5%
Cc1cc2[nH]c(=O)c(=O)[nH]c2cc1S(=O)(=O)NCc1ccc(Cl)cc1,-10%,-5%,1%,-32%,13µM*,-4%
COc1ccccc1Nc1nc(NCC2CCCO2)c2ccccc2n1 (stereo not drawn),2%,u,10µM*,0%,1µM*,-11%
OCCN1CCN(c2cc(-c3ccccc3)c3ccccc3n2)CC1,0%,u,u,325%,13µM*,-11%[11.6 µM]
CN(CC(=O)Nc1cccc(F)c1)C(=O)c1sccc1-c1ccccc1,3%,3%,u,-6%,15%,27%
Cc1ccc(N(Cc2ccccc2)C(=O)c2cccc(S(=O)(=O)N3CC(C)OC(C)C3)c2)cc1 (stereo not drawn),-5%,10µM*,u,121%,u,-16%
CCN=c1scc(-c2cccs2)n1/N=C/c1cc(OC)ccc1O,u,115%,5µM*,-12%,13%,u
CCC1C(c2ccccc2)NC(c2ccccc2)CC1(O)c1ccc(F)cc1 (stereo not drawn),0%,10µM*,-16%,-22%,u,-2%
CC(C(=O)NCc1ccccc1)n1ccc2cc(S(=O)(=O)N3CCCC3)ccc21 (stereo not drawn),-8%,x,x,x,x,x
C=CCc1cc(C(=O)N2CCCCC2)ccc1O,1%,u,-9%,-16%,17%,3%
SMILES,AmpC inh detg,Pf growth 48h,HCV inhibitor,AmpC no deterg,Pf growth 96h,AMA1-RON2 inh
CNC(=O)c1[nH]cnc1C(=O)N[C@@H](CCCCNC(=O)OC(C)(C)C)C(=O)OC(C)(C)C,7%,-17%,-13%,76%,u,60%
O=C(Cc1ccccc1)Oc1ccc([N+](=O)[O-])cc1,u,-19%,17%,5%,u,13%
CCCOC(=O)c1c(NC(=O)C2c3ccccc3Oc3ccccc32)sc2c1CCC(C)C2 (stereo not drawn),24%,x,x,x,x,x
COC(=O)c1c(NC(=O)c2cc(=O)c3ccc(C)c(C)c3o2)sc2c1CCCC2,16%,x,x,x,x,x
CC(C)(C)c1ccc(NC(=O)N2CCCN(c3c(Cl)cncc3Cl)CC2)cc1,3%,10µM*,-8%,-21%,u,-8%
Cc1ccc(N(Cc2ccccc2)C(=O)c2ccc(Cl)c(S(=O)(=O)N3CCOCC3)c2)cc1,-15%,13µM*,u,-1%,9.3µM*,-19%
CCn1c(CN2CCCCC2)nc2cc(NC(=O)c3ccc([N+](=O)[O-])cc3)ccc21,21%,x,x,x,x,x
O=C(Nc1cccc2ncccc12)c1cccc(Br)c1,-1%,-2%,-15%,-17%,u,25%
CC(Oc1cc2oc(=O)c3c(c2cc1Cl)CCCC3)C(=O)NCc1ccccn1 (stereo not drawn),u,3%,-30%,132%,2%,0%
COc1ccc(/C=N/NC(=O)c2cc(-c3ccc(C)cc3C)nc3ccccc23)cc1COC(C)=O,11%,-8%,u,26%,-7%,-7%
CC(C)N(Cc1ccccc1)C(=O)c1nc(-c2ccc(Cl)cc2)n2c1CCCCC2,-5%,x,x,x,x,x
c1ccc(-c2nc(-c3cccs3)[nH]c2-c2ccccc2)cc1,0%,-8%,u,-26%,-24%,-4%
CCOC(=O)Nc1ccc2c(CN3CCN(S(=O)(=O)c4ccc(C(C)C)cc4)CC3)cc(=O)oc2c1,u,u,u,-32%,10µM*,-1%
COCCNC(=O)C(c1ccc(Cl)cc1)N(Cc1ccco1)C(=O)CCC(=O)Nc1ccccn1 (stereo not drawn),-4%,0%,24%,135%,13µM*,-2%
CCN1CCN(c2ccc(S(=O)(=O)N3CCCCC3)cc2NC(=O)c2ccc(F)cc2)CC1,-7%,u,-17%,116%,9.3µM*,4%
Nc1ncc(P(=S)(N2CCOCC2)N2CCOCC2)s1,-15%,2%,32%,-3%,-5%,-5%
O=c1c2cn[nH]c2nc(SCc2cc(=O)n3cc(Br)ccc3n2)n1-c1ccc(Br)cc1,2%,12µM*,u,59%,-28%,22%
Cc1nc2c(ccc3nc(NC(=O)Cc4ccccc4)sc32)s1,-6%,1%,10µM*,-59%,-16%,-3%
CCCc1nnc(NC(=O)c2cc(=O)c3ccccc3o2)s1,13%,x,x,x,x,x
NS(=O)(=O)c1ccc(CCNC(=O)CCCC2=NS(=O)(=O)c3ccccc3N2)cc1,3%,0%,1%,-22%,5.2µM*,9%
